# Out of some 320,000 compounds screened, about 2,200 (0.69%) were called active. Cut-off read from the data, not from the text of the source: active = inhibition above about 43%; inactive = the rest. What follows is part of a selection rich in actives, with near analogues and random picks from the rest.
# Biological target: Prolyl endopeptidase-like (Homo sapiens) (UniProt Q4J6C6)
# Assay: PREPL enzyme inhibitors, primary screen, biochemical, fluorescence polarization (AID 2751);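 note: 0% = enzyme with DMSO and 100% = wells lacking enzyme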
# Conditions: recombinant PREPL, fluorescence polarization activity-based probe; at 5.96 µM; hits give high values
# Chain of Prolyl endopeptidase-like (Homo sapiens) (Q4J6C6 whole entry, looked up): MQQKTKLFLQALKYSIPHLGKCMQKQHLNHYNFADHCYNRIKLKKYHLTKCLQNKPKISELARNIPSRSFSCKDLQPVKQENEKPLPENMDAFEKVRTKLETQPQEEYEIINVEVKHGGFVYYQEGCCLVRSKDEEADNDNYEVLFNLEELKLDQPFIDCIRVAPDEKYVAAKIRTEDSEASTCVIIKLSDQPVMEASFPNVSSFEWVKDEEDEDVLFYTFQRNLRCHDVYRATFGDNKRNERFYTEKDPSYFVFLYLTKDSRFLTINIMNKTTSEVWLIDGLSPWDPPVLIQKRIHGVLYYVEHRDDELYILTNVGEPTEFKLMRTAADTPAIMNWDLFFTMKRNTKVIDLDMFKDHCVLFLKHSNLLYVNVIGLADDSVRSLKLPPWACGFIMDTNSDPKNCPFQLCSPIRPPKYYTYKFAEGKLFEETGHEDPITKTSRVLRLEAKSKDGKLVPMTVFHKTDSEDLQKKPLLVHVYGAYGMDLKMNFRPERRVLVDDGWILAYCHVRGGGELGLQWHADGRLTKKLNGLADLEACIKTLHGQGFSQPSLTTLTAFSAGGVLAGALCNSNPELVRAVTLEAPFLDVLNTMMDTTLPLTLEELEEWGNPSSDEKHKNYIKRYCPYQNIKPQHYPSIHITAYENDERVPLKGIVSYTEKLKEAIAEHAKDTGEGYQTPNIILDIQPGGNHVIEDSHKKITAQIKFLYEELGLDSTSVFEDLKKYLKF
row,SMILES,inhibition
1,C#CCOCCOCCOCCNc1nc(N2CCN(C(=O)CCCCCCCCCCNC(=O)Cn3cc(CCCCCN)nn3)CC2)nc(N2CCN(C(=O)CCCCCCCCCCNC(=O)[C@H](CO)n3cc(CCCSC)nn3)CC2)n1,75.8% (active)
2,Cn1c(CCN2CCCC2)nc2cc(NS(=O)(=O)c3ccccc3)ccc21,-19% (inactive)
3,CN(CCc1ccccn1)C1CCCN(S(=O)(=O)c2ccccc2Cl)C1 (centres undefined),-0.19% (inactive)
4,CC(CNc1ccc([N+](=O)[O-])cc1)NC(=O)c1ccccc1Br (centres undefined),4.76% (inactive)
5,CCCC[C@@H]1CN=C(N)N1CCc1cccc(F)c1,-6.23% (inactive)
6,Oc1c(CN2CCCC2)cc(COCc2ccccc2)c2cccnc12,63.8% (active)
7,CCCCN(C(=O)c1ccc(C)o1)c1c(N)n(CCCC)c(=O)[nH]c1=O,-0.55% (inactive)
8,NC(=O)CSc1c[nH]c2ccccc12,7.6% (inactive)
9,N#C/C(=C/c1ccc(N2CCCCC2)o1)C(=O)NCCc1c[nH]c2ccccc12,80.7% (active)
10,CC(CC(=O)N1CCN(c2ccccc2)CC1)c1ccccc1 (centres undefined),-0.94% (inactive)
11,Cc1ccc(Nc2ccccc2N)cc1,47.5% (active)
12,CC[C@H]1CN2CCc3cc(OC)c(OC)cc3[C@@H]2C[C@@H]1C[C@H]1NCCc2cc(OC)c(OC)cc21,17.4% (inactive)
13,CCn1nc(C(=O)NNS(=O)(=O)c2cc(/C=C/C(=O)O)cc(OC)c2OC)c2ccccc2c1=O,1.44% (inactive)
14,CC(=O)c1cc(NC(=O)c2ccccc2)c(=O)oc1/C=C/N(C)C,0.73% (inactive)
15,Cc1noc(C)c1COC(=O)c1cc2ccccc2cc1O,3.42% (inactive)
16,CC(C)CN(C(=O)CN1CCN(S(=O)(=O)c2ccccc2)CC1)c1c(N)n(CC(C)C)c(=O)[nH]c1=O,9.18% (inactive)
17,COc1ccc(CSc2nnnn2-c2ccc(O)cc2)cc1F,-18.7% (inactive)
18,CC1=CC(C)(C)NC(=S)N1c1ccccc1,0.44% (inactive)
19,CCCC(CCC(=O)OC)(C(=O)OCC)c1csc(N)n1 (centres undefined),2.3% (inactive)
20,Cn1c(CC2Sc3ccccc3NC2=O)nnc1SCC(=O)c1ccc(Cl)cc1 (centres undefined),-2.92% (inactive)
21,CCN1/C(=C/c2ccc3ccc(C)cc3[n+]2CC)Sc2ccccc21,53.4% (active)
22,CC(C)(CNC(=O)c1ccc(Cl)c(S(=O)(=O)N2CCc3ccccc3C2)c1)N1CCOCC1,-27.3% (inactive)
23,C=CC(=O)OCCOCCOCCOCCOC(=O)C=C,-0.81% (inactive)
24,CC(Oc1ccc(F)cc1)C(=O)Nc1ccccc1C(=O)NC1CC1 (centres undefined),-10.5% (inactive)

row,SMILES,inhibition
1,CCCn1c(SCC(=O)Nc2ccc(C)c(S(=O)(=O)N3CCOCC3)c2)n[nH]c1=O,3.91% (inactive)
2,Cc1ccc(Cl)c(OCC(=O)N(C)CC(=O)Nc2ccc(N3CCOCC3)cc2)c1,-6.09% (inactive)
3,COc1ccccc1-c1n[nH]c2c1[C@H](C)CC[C@H]2C(C)C,-22.4% (inactive)
4,O=C(NCc1ccccc1Cl)C1CCC(CNc2c(N3CCCCC3)c(=O)c2=O)CC1 (centres undefined),0.19% (inactive)
5,CC1CCN(C(=O)c2ccc(CSc3ccc(Cl)cc3)cc2)CC1,18.7% (inactive)
6,CC1CCC2(CC1)NC(=O)N(CC(=O)c1ccc3c(c1)OCO3)C2=O (centres undefined),11.2% (inactive)
7,COc1ccc2cc1Oc1ccc(cc1)C[C@H]1c3cc(c(OC)cc3CCN1C)Oc1c(O)c(OC)cc3c1[C@H](C2)N(C)CC3,59% (active)
8,C=CCN1C(=O)C(Cc2ccc(OCC)cc2)SC1=Nc1ccc(C(=O)O)cc1 (centres undefined),-7.27% (inactive)
9,COC(=O)C1=CN(c2ccc(F)c(F)c2)C=C(C(=O)OC)C1c1ccc([N+](=O)[O-])cc1,-1.25% (inactive)
10,Cc1snc(SCc2c(F)cccc2Cl)c1C#N,10% (inactive)
11,CC(=O)Nc1ccc(NC(=O)C(C)OC(=O)C2CC(=O)N(CCc3ccccc3)C2)cc1 (centres undefined),12.3% (inactive)
12,Cc1ccc(N2CCN(/N=C/c3cccs3)CC2)cc1,10.6% (inactive)
13,O=S(=O)(O)Oc1c[nH]c2ccccc12,44.5% (active)
14,CNC[C@H]1Oc2c(NC(=O)C3CCCCC3)cccc2C(=O)N([C@H](C)CO)C[C@@H]1C,1.75% (inactive)
15,COc1cc2c(cc1O)[C@H](Cc1ccc(Oc3cc(C[C@@H]4NCCc5cc(OC)c(O)cc54)ccc3O)cc1)NCC2,46.2% (active)
16,CC(NC(=O)COC(=O)Cn1cc(C(F)(F)F)ccc1=O)c1ccccc1 (centres undefined),4.36% (inactive)
17,COc1ccc2c(c1)CCNC2Cc1ccc(OC)c(O)c1 (centres undefined),11.1% (inactive)
18,Cc1nc([N+](=O)[O-])nn1C12CC3CC(CC(Br)(C3)C1)C2,45.5% (active)
19,S=C(NCCC1=CCCCC1)Nc1ccccc1,9.47% (inactive)
20,CCCc1cc(=O)[nH]c2nnc(SCC(=O)Nc3nnc(SCC)s3)n12,0.4% (inactive)
21,CCN1C(=O)/C(=C\N2CCOCC2)SC1=S,-9.93% (inactive)
22,CC(C)(C)C(=O)N1CCC[C@@]1(CO)C(=O)O,6.21% (inactive)
23,CCC(=C/c1sc2ccc3ccccc3c2[n+]1C)/C=C1\Sc2ccc3ccccc3c2N1C,90.7% (active)
24,C=C(C)CNC(=S)N/N=C/c1ccccc1OCC(=O)O,-3.72% (inactive)

row,SMILES,inhibition
1,CC(C)(C)OC(=O)C[C@@H]1C/C=C\C[C@@H](CC(=O)N(CCO)Cc2ccccc2)C(=O)N[C@H](Cc2ccccc2)COC1=O,14.3% (inactive)
2,Cc1cccnc1NC(=O)c1cccc(S(=O)(=O)N2CCN(c3ccc(F)cc3)CC2)c1,-7.81% (inactive)
3,O=C(CN1CCOCC1)Nc1c2c(nc3c1CCC3)CCC2,-8.04% (inactive)
4,CC[N+](C)(CC)CCC[n+]1c(-c2ccccc2)c2cc(N)ccc2c2ccc(N)cc21,65.2% (active)
5,O=C(Nc1ccc(F)cc1)N1CCN(c2ccc(F)cc2)CC1,15.1% (inactive)
6,CCOC(=O)c1cc(C#N)c(N2CCCCC2)nc1-c1ccccc1,-11.5% (inactive)
7,Oc1c(CN2CCN(c3ccc(F)cc3)CC2)cc(Cl)c2cccnc12,53.5% (active)
8,COc1cccc2c1OCC(C(=O)NCc1ccc(Cl)cc1Cl)=C2,-4.06% (inactive)
9,O=C(CCN1C(=O)COc2ccccc21)NCCCN1CCN(c2ccc(F)cc2)CC1,35.5% (inactive)
10,COc1cccc2cc(C(N)=O)/c(=N\NC(=O)c3ccccc3)oc12,-0.47% (inactive)
11,O=C(NC1CCCC1)C(=O)c1c[nH]c2ccccc12,9.2% (inactive)
12,O=C(C1CCCN1S(=O)(=O)c1ccc(Br)cc1)N1CCOCC1 (centres undefined),12.8% (inactive)
13,COc1cccc(NC(=O)c2nn(C34CC5CC(CC(C5)C3)C4)cc2[N+](=O)[O-])c1,1.65% (inactive)
14,COC(=O)Cc1nc2ccccc2[nH]1,47.1% (active)
15,CCN1C(=O)c2cccc3c(S(=O)(=O)Nc4ccccc4O)ccc1c23,4.31% (inactive)
16,O=C1c2cccc3cccc(c23)C(=O)N1CCCCCc1n[nH]c(=S)o1,1.95% (inactive)
17,CCN(C(=O)COC(=O)C1CCN(S(=O)(=O)c2ccc(C)c(C)c2)CC1)C1CCS(=O)(=O)C1 (centres undefined),16.8% (inactive)
18,COc1cccc(NC(=O)CN2CCN(CC(=O)Nc3ccccc3Cl)CC2)c1,-3.67% (inactive)
19,Cc1ccc(Nc2nc(Cl)c(C=O)s2)cc1,-3.94% (inactive)
20,CCOc1ccccc1C1CC(c2ccc(Cl)cc2)Nc2nc(N)nn21 (centres undefined),24.3% (inactive)
21,C#CCOCCOCCOCCNc1nc(N2CCN(C(=O)CCCCCCCCCCNC(=O)[C@H]([C@@H](C)CC)n3cc(CCCCN=C(N)N)nn3)CC2)nc(N2CCN(C(=O)CCCCCCCCCCNC(=O)[C@H](CO)n3cc(CCCSC)nn3)CC2)n1,29.9% (inactive)
22,O=C1N[C@H](Cc2c[nH]c3ccccc23)COC(=O)[C@H](Cc2ccc(F)cc2)C/C=C\C[C@H]1CC(=O)N(CCO)Cc1ccccc1,45.9% (active)
23,Cc1cccc(N2CCN(C(C)C(=O)N3CCc4ccccc43)CC2)c1C (centres undefined),18.7% (inactive)
24,C[C@@H](CN1CCC[C@H]1CN1C(N)=NC[C@@H]1Cc1ccccc1)N1C[C@@H](Cc2ccccc2)N(CCCC2CCCC2)C1=N,54.6% (active)

row,SMILES,inhibition
1,O=C1c2ccccc2C(=O)c2c1cccc2N1CCN(Cc2ccccc2)CC1,34.3% (inactive)
2,Cc1ccc(C)c(NC(=O)C2Cc3ccccc3CN2C(=O)OCc2ccccc2)c1 (centres undefined),-31.7% (inactive)
3,COc1c(O)ccc2c1CN1CCc3cc4c(cc3C1C2)OCO4 (centres undefined),16.4% (inactive)
4,CN1CCC(OC(=O)COc2ccc(Cl)cc2Cl)CC1,-6% (inactive)
5,CC(C)(C)Nc1nc(-c2ccccn2)nc2ccccc12,47.1% (active)
6,O=C(c1ccco1)N1CCN(C(=O)C2CCCN(S(=O)(=O)c3cccc4nsnc34)C2)CC1 (centres undefined),-5.71% (inactive)
7,CN(CC(=O)Nc1ccc(Cl)c(C(F)(F)F)c1)C(=O)CCC(=O)c1ccccc1,1.31% (inactive)
8,COCCN(CCOC)c1nc(N)c2c(N)nc3c(c2c1C#N)CC(=O)N3Cc1ccc(Cl)cc1,47.7% (active)
9,O=C(CN1C(=O)NC2(CCCCC2)C1=O)NCCc1c[nH]c2ccccc12,6.75% (inactive)
10,COC(=O)[C@]1(CC(C)C)N[C@H](c2ccc(SC3CCCCC3)cc2)[C@@H]2C(=O)N(C)C(=O)[C@@H]21,2.32% (inactive)
11,O=C1NC(Cc2ccc(O)cc2)c2nc3ccc(Cl)cc3c(=O)n2-c2ccccc21 (centres undefined),12.8% (inactive)
12,Cc1ccccc1OCC(=O)Nc1ccc2c(c1)ncn2C,8.18% (inactive)
13,Cc1nn(CC(=O)Nc2ccc3c(c2)nc(CN2CCCCC2)n3C)c(=O)c2ccccc12,1.33% (inactive)
14,CCN(Cc1ccccc1)C(=O)CN1C(=S)NC(C)(C)CC1C (centres undefined),-2.69% (inactive)
15,Cc1ccc(/C=N/NC(=O)c2cc3ccccc3cc2O)o1,13.4% (inactive)
16,O=S(=O)(CCc1nc2ccccc2o1)c1ccc(Cl)cc1,-9.37% (inactive)
17,O=C(Nc1c2c(nn1-c1ccccc1)CS(=O)(=O)C2)C1CCCC1,11.5% (inactive)
18,CCc1ccc(/C=C2\SC(N3CCOCC3)=NC2=O)cc1,19.1% (inactive)
19,Cc1ccc(OCC(=O)Nc2ccc(N3CCN(C(=O)c4ccco4)CC3)cc2)c(C)c1,55% (active)
20,O=C(c1ccccc1Oc1ccccc1)N1CCN(c2ccc(F)cc2)CC1,-29.3% (inactive)
21,CCNC(=O)N(CC)C[C@H]1N[C@@](CC)(C(=O)OC)[C@H]2C(=O)N(Cc3ccccc3)C(=O)[C@@H]12,2.12% (inactive)
22,Cc1ccc(C2CC(c3cccc(C)c3)n3nc(N)nc3N2)cc1 (centres undefined),54.5% (active)

# From PubChem BioAssay AID2751 (The Scripps Research Institute Molecular Screening Center, 2010)
